From PubChem BioAssay
Shown is part of a subset that was picked to be rich in hits.
Pf Dd2 growth = Plasmodium falciparum Dd2 growth inhibition | P. falciparum Dd2 growth, SYBR Green, 72 h | Potency, µM (series often up to 28.9 µM), inactives show at the top dose activity, negative = inhibition, hits mostly inhibitors | hit rate 4.3% among 120,000 | AID 1347417; active = well fitted inhibition curve with a large enough effect;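 also: plate controls were DMSO vehicle for no effect and reference drug for full effect; nearly all actives have a fitted effect of over 65% in size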
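Infected erythrocytes (Dd2, 0.3% parasitemia, 2.5% hematocrit final) are added to compound in RPMI-1640/Albumax II medium, grown 72 h at 37C in low oxygen, then lysed with saponin/Triton-X containing SYBR Green and read by fluorescence.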
Active calls of the source: *; i = inactive; [ ] = another dose, or the depositor's remark. Potency is read from the fitted curve at half-maximal effect.

SMILES | Pf Dd2 growth
O=C(Nc1ccc2c(N3CCCC3)ncnc2c1)c1cccc(F)c1 | 2µM*
COc1ccc(-c2ccc3nnc(CNC(=O)c4cccc(OC)c4)n3n2)cc1 | i
Cc1nc(-c2c3n(c(=O)[nH]c2=O)CCCC3)no1 | 10%
Cc1ccc(Cn2c(C(=O)NCc3ccccc3Cl)cc3sccc32)cc1 | 11µM*
COc1ccc(OCC2(C)COc3ccc(C(=O)NC4CCC(O)CC4)cc3N2)cc1 (stereo not drawn) | i
Cc1cccc2c1N(Cc1ccccc1OCCC(C)C)C(=O)C2=O | 10µM*
N#Cc1ccc(OCc2nc3c(n2Cc2ccccc2)C(=O)N(CC2CC2)CCN3)cc1 | 10µM*
CCN(CC)CCN(C(=O)c1ccco1)c1nc2ccc(Cl)cc2s1 | -5%
CCOC1CCOC2(CCN(C(=O)c3ccncc3)CC2)C1 (stereo not drawn) | 67%
CN(C)CC1(O)CCCN(Cc2ccc(-c3ccc(Cl)cc3)o2)C1 (stereo not drawn) | -23%
c1ccc(CNC[C@H]2Cn3c(-c4ccccc4)cnc3CO2)cc1 | 11µM*
CCSc1ncc(Cl)c(C(=O)Nc2cccc(Cl)c2)n1 | 24%
N#Cc1ccccc1S(=O)(=O)N[C@H]1CO[C@H]2[C@@H]1OC[C@H]2OC(=O)Nc1ccc(Oc2ccccc2)cc1 | i
CN(C)c1ccc(-c2ccnc(N[C@H]3CO[C@H]4[C@@H]3OC[C@H]4OC(=O)NCc3ccccc3)n2)cc1 | i
CCC(=O)N1CCCN(S(C)(=O)=O)C(c2ccccc2)CC(=O)NCC1 (stereo not drawn) | i
O=C1NCCCCCCN(C(=O)C2CC2)[C@H]2C[C@H](C(=O)N3CCc4ccccc4C3)C[C@@H]12 | i
CN(Cc1cccc(C(F)(F)F)c1)Cc1cccn1C | -11%[44.1 µM]
COc1ccccc1NC(=O)N1CCC2(CC1)SCC(=O)N2Cc1ccco1 | i
Cn1nccc1C(=O)NCc1ccc2c(c1)CCN2C(=O)c1ccc(F)cc1 | i
FC(F)(F)c1ccc(CN2CC(Oc3ccc4c(c3)OCO4)C2)cc1 | 50%
CC(C)(CC(=O)O)CC(=O)N1Cc2[nH]cnc2C[C@H]1c1nc(-c2ccncc2)no1 | -19%[44.1 µM]
CC(C)(C)OC(=O)N1CCC(c2c(C(=O)N3CCN(c4ccccc4F)CC3)cnn2-c2ccccc2Cl)CC1 | 13µM*
CC(C)C(=O)N1CCC2(CC1)OC(=O)N(Cc1ncccn1)C2(C)c1ccccc1 (stereo not drawn) | i
Cc1cncc(N2CC3CCC(C2)N3CC(F)(F)F)c1 | -25%[44.1 µM]
CCc1ccc2nc(N3CCC(C(=O)O)CC3)sc2c1 | 21%
SMILES | Pf Dd2 growth
C[C@H]1[C@@H]2[C@H]3OC(=O)[C@@H](C)[C@@H]3CC[C@@]2(C)CC[C@@H]1NC(=O)COc1ccccc1 | i
CCc1noc(-c2cn(C3CCN(C(=O)c4cccc(N(C)C)c4)CC3)nn2)n1 | -15%
CCOc1ccccc1N(C)C(=O)C1CCCN(c2ncnc3c2nc2n3CCCCC2)C1 (stereo not drawn) | -2%
CC(C)[S+](=O)([O-])N1CCN(c2ccc(Cl)nn2)C(=O)C1 | -4%
Cc1ccccc1-c1nc(Cn2ccnc2C(C)C)c(C)o1 | 11µM*
CC(=O)NCCC(=O)N1CCOc2c(O)cc(-c3cccc(Cl)c3)cc2C1 | i
CCc1nc2c(=O)n(CC(=O)NCc3ccco3)nc(C)c2s1 | i
O=C(c1ccccc1F)N1CCC(N2CCOC2=O)CC1 | 18%
Cc1ccc(N2CC(c3noc(-c4ccccc4C)n3)CC2=O)cc1 (stereo not drawn) | 11%
COCC(=O)Nc1ccc([C@@H](O)[C@H]2COCC(=O)N2C)cc1 | 6%[44.1 µM]
O=C1NC(=NC2CCCCC2)C2(CCN(Cc3cccnc3)C2)N1c1cccnc1 (stereo not drawn) | -4%
O=C(CCCc1ccccc1)Nc1ccnn1C1CCN(C(=O)c2ccccc2F)CC1 | -23%
CC1CCCN(c2c(S(=O)(=O)c3ccccc3)cnc3ccc(Cl)cc23)C1 (stereo not drawn) | -13%
COc1ccc(OC)c2nc(-c3cccc(Cl)c3)c(CN3CCC(O)CC3)cc12 | i
O=C(c1ccoc1)N1CC(F)(F)C[C@H]1c1nc(-c2ccncc2)no1 | -24%
CCN(Cc1ccccc1)S(=O)(=O)c1ccc2[nH]c3c(c2c1)CCCCC3 | 13µM*
O=C(Cn1c2ncccc2c(=O)n1-c1ccccc1)Nc1ccc(F)c(F)c1 | -16%
CCN1CCC(N(Cc2ccc(F)cc2)C(=O)Nc2cccc(C(F)(F)F)c2)CC1 | 13µM*
CCN1C(=O)CCC2(C(=O)N3CCN(Cc4ccc5c(c4)OCO5)CC3)CCCC=C12 (stereo not drawn) | i
CCOc1ccc(NC(=O)c2ccc(F)c(S(=O)(=O)N(CC)Cc3ccccc3)c2)cc1 | 13%
Cn1ccc(C2CCCCN2Cc2cc(=O)c3cc(C(N)=O)ccc3[nH]2)n1 (stereo not drawn) | -4%
c1cc(-c2cc(-c3ccc4cn[nH]c4c3)cn3cncc23)ccn1 | -2%[44.1 µM]
CCc1nc(-c2c3n(c(=O)n(Cc4ccc(F)cc4)c2=O)CCCCC3)no1 | 35%
Cc1ccc2c(c1)N1C(=O)OC[C@@H]1CCN(C(C)C)C2 | 6%[44.1 µM]
COc1ccc(NC(=O)c2cc(NC(=O)C3CC3)cc3nc(C)ccc23)cc1 | -16%
SMILES | Pf Dd2 growth
Cn1c(C(=O)N2CC[C@@](C)(O)[C@@H](O)C2)ccc1-c1ccccc1 | 9%
O=C(NCc1ccccc1)N1CCCCC1c1nc(-c2cnccn2)n[nH]1 (stereo not drawn) | -3%
COc1ccccc1CNC(=O)c1ccc2c(c1)N(Cc1cccc(C)c1)C(=O)c1ccccc1S2(=O)=O | -9%
COc1ccc(S(N)(=O)=O)cc1C(=O)N1CCc2c(nc[nH]c2=O)C1 | -4%
O=C1NCc2ccccc2CC12CCCN(Cc1cc(F)ccc1O)C2 (stereo not drawn) | 8.9µM*
O=c1c2nc(NCc3ccccc3)ccc2ncn1Cc1ccccc1 | i
CC[C@H](C)[C@@H](N)C(=O)N1CCC2(CC1)Nc1ccccc1NC2=O | -10%
COc1ccc(Cn2c(SCc3ccc(C(=O)NC4CCCCC4)cc3)nc3ccncc32)cc1 | 7.9µM*
O=C1C(N2CCN(S(=O)(=O)c3cc(F)cc(F)c3)CC2)CCN1CCc1ccccc1 (stereo not drawn) | i
COc1ccc(C(=O)N2CCC3(CC2)OCC(C(=O)NC2CC2)N3C(=O)c2cccc(C)c2)cc1 (stereo not drawn) | 5%
COC(=O)c1ccc(N2C[C@H]3OC(=O)N(Cc4ccccc4OC)[C@H]3C2)nc1 | -6%
O=C(c1cnc(C2CC2)nc1)N1C[C@@H](CN2CCCCCC2)[C@@H](CO)C1 | -15%
CCOc1ccc(NC(=O)Cn2c(N3CCN(c4ccccc4)CC3)nc(C)cc2=O)cc1 | i
CCOc1ccc(Cl)cc1CN(C)Cc1cc2n(n1)CCCNC2 | 5.6µM*
C#CCNC(=O)C1CN(c2cccc(Cl)c2)C(=O)N1 (stereo not drawn) | i
CCN(CC)c1cc2c(cc1F)c(=O)c(S(=O)(=O)c1ccc(OC)cc1)cn2Cc1ccccc1 | 13µM*
COC(=O)c1cccc(C(=O)NC2CCCN(CCCc3ccccc3)C2)c1 (stereo not drawn) | 8.9µM*
